# Experimental data reported in PubChem BioAssay (EPA / NIEHS).
# Activity calls are given as the source filed them. Rule for the calls: active = hit-call score of the fitted dose curve at least 0.9, where 1 is the maximum; inactive = score below 0.9.
# Legend:
# [1] = molecular target: Transcription factor E2F1 (Homo sapiens) (UniProt Q01094); assay: ATG_E2F_CIS: Attagene CIS-FACTORIAL HepG2 Assay for human E2F Transcription Factor 1 (AID 2282935); details: HepG2 Attagene cis-reporter, E2F reporter RNA transcripts; actives raise or lower the signal
# Outline: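 In this cis-factorial format, endogenous factor activity drives transfected reporters in HepG2; transcripts collected at 24 h are quantified by fluorescence after RT-PCR and capillary separation.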
# [2] = ATG_E_Box_CIS: Attagene CIS-FACTORIAL HepG2 Assay for human Enhancer Box (E-box) (AID 2282936); details: HepG2 E-box cis-reporter transcription, actives raise or lower the signal
# Outline: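 Measured 24 h post-dosing in HepG2 cells transfected with multiple cis-regulated reporter units, signal being reporter mRNA induction detected by fluorescent RT-PCR with capillary electrophoresis; gain or loss fitted against DMSO.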
# [3] = ATG_M_61_CIS: Attagene CIS-FACTORIAL HepG2 Assay for M61 Transcription Factor (Internal Marker) (AID 2282937); details: HepG2 Attagene CIS-FACTORIAL M61 internal marker reporter; actives raise or lower the signal
# Outline: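 Transfect HepG2 with MRTUs; dose 24 h; isolate RNA; reverse-transcribe with DNase I treatment; PCR-amplify, FAM-label and cut with HpaI for 2 h at 37 C; resolve by CE. Bidirectional fitting against DMSO.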
# [4] = ATG_EGR_CIS: Attagene CIS-FACTORIAL HepG2 Assay for human Early Growth Response 1 (EGR1) (AID 2282938); details: HepG2 Attagene CIS-FACTORIAL EGR reporter mRNA; actives raise or lower the signal
# Outline: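 After a 24 h treatment of transiently transfected HepG2 cells, total RNA was reverse-transcribed and reporter sequences PCR-amplified, labelled and run on capillary electrophoresis. Reporters sit under cis-regulatory promoters sensing endogenous factors.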
# [5] = ATG_M_19_CIS: Attagene CIS-FACTORIAL HepG2 Assay for M19 Transcription Factor (Internal Marker) (AID 2282939); details: HepG2 Attagene CIS-FACTORIAL M19 internal marker reporter; actives raise or lower the signal
# Outline: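 Internal marker readout, fitted in both directions against DMSO, from HepG2 cells carrying transfected cis-element reporter constructs; RT-PCR and capillary electrophoresis of reporter mRNA after 24 h exposure.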
# [6] = ATG_ERE_CIS: Attagene CIS-FACTORIAL HepG2 Assay for Estrogen Response Element (ERE) (AID 2282940); details: HepG2 ERE cis-reporter, Attagene RNA transcript; actives raise or lower the signal
# Outline: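 After 24 h compound treatment, RNA from transfected HepG2 cells was reverse-transcribed, reporter cDNA PCR-amplified, FAM-labelled, HpaI-cut and resolved by capillary electrophoresis. ERE-driven cis reporter transcripts reflect endogenous factors; gain or loss scored against DMSO.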
# [7] = ATG_Ets_CIS: Attagene CIS-FACTORIAL HepG2 Assay for human Erythroblast Transformation Specific (ETS) (AID 2282941); details: HepG2 ETS cis-reporter transcription, actives raise or lower the signal
# Outline: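 Bidirectional fit versus DMSO of reporter mRNA signal, detected by RT-PCR and capillary electrophoresis in HepG2 cells transiently transfected with cis-element reporters and dosed 24 h.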
# [8] = molecular target: Hepatocyte nuclear factor 3-beta (Homo sapiens) (UniProt Q9Y261); assay: ATG_FoxA2_CIS: Attagene CIS-FACTORIAL HepG2 Assay for human Forkhead box A2 (FOXA2) (AID 2282942); details: HepG2 cis-reporter transcription factor activity, 24 h; actives raise or lower the signal
# Outline: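 24 h dosing of HepG2 bearing cis-reporter constructs; mRNA readout by RT-PCR/CE fluorescence; bidirectional fit, DMSO baseline.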
# [9] = ATG_GATA_CIS: Attagene CIS-FACTORIAL HepG2 Assay for human GATA Binding Protein (AID 2282944); details: HepG2 GATA cis-element reporter, Attagene multiplex mRNA; actives raise or lower the signal
# Outline: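 Reporter transcripts from a GATA cis-regulated unit, among multiplexed reporters in transfected HepG2 cells, were measured by RT-PCR with capillary electrophoresis after 24 h dosing. Induction or loss scored relative to DMSO.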
# [10] = ATG_GLI_CIS: Attagene CIS-FACTORIAL HepG2 Assay for human Zinc Finger Protein GLI1 (AID 2282945); details: HepG2, Attagene cis-factorial reporter mRNA, GLI element; actives raise or lower the signal
# Outline: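 HepG2 cells transiently transfected with cis-promoter multiplexed reporter units report endogenous transcription factor activity. After 24 h chemical exposure, reporter mRNA was quantified by RT-PCR, 6-FAM labelling, HpaI digestion and capillary electrophoresis, with bidirectional fitting against DMSO.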
# [11] = ATG_GRE_CIS: Attagene CIS-FACTORIAL HepG2 Assay for human Glucocorticoid Response Elements (GRE) (AID 2282947); details: HepG2 GRE cis-reporter, Attagene multiplex mRNA; actives raise or lower the signal
# Outline: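 HepG2, transient cis-reporter transfection, 24 h. Reporter mRNA: RT-PCR then CE, fluorescence. Fit both directions vs DMSO.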
# [12] = ATG_ISRE_CIS: Attagene CIS-FACTORIAL HepG2 Assay for human Interferon Regulatory Factor 1 (IRF1) binding to an Interferon-Stimulated Response Element (ISRE) (AID 2282948); details: HepG2 ISRE cis-reporter (Attagene), mRNA transcription readout; actives raise or lower the signal
# Outline: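 Uses HepG2 liver cells transfected with cis-regulated reporters and measures mRNA 24 h post-dosing through RT-PCR, primer-extension labelling and capillary electrophoresis, with DMSO as negative control.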
# [13] = ATG_M_32_CIS: Attagene CIS-FACTORIAL HepG2 Assay for M32 Transcription Factor (Internal Marker) (AID 2282949); details: HepG2 Attagene cis-factorial M32 reporter, mRNA; actives raise or lower the signal;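 note: background control marker of the multiplexed CIS panel rather than a real target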
# Outline: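 Using DMSO as baseline, bidirectional curve fits were applied to reporter mRNA signals. These came from transiently transfected HepG2 cells exposed for 24 h, with RNA analysed by RT-PCR, FAM primer extension, HpaI digestion and CE.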
# [14] = ATG_M_06_CIS: Attagene CIS-FACTORIAL HepG2 Assay for M06 Transcription Factor (Internal Marker) (AID 2282950); details: HepG2 Attagene CIS-FACTORIAL M06 internal marker reporter; actives raise or lower the signal
# Outline: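 Serves as a background control readout. Transfected HepG2 exposed to compounds for 24 h, then reporter transcripts quantified by fluorescent RT-PCR and capillary electrophoresis. Both directions fitted against DMSO baseline.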
# [15] = molecular target: Hypoxia-inducible factor 1-alpha (Homo sapiens) (UniProt Q16665); assay: ATG_HIF1a_CIS: Attagene CIS-FACTORIAL HepG2 Assay for human Hypoxia Inducible Factor 1 (HIF1A) (AID 2282951); details: HepG2 Attagene cis-factorial HIF1a reporter transcription; actives raise or lower the signal
# Outline: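 After 24 h chemical exposure of reporter-transfected HepG2 cells, reporter cDNA was PCR-amplified, labelled by 6-FAM primer extension (2 min 95 C, 20 s 68 C, 10 min 72 C), HpaI-cut (2 h, 37 C) and analysed by CE.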
# [16] = molecular target: Hepatocyte nuclear factor 6 (Homo sapiens) (UniProt Q9UBC0); assay: ATG_HNF6_CIS: Attagene CIS-FACTORIAL HepG2 Assay for human Hepatocyte Nuclear Factor 6 (HNF6) (AID 2282952); details: HepG2 Attagene cis-factorial HNF6 reporter transcription; actives raise or lower the signal
# Outline: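 Twenty-four-hour chemical treatment of reporter-transfected HepG2 cells precedes RNA isolation, DNase-treated reverse transcription and PCR of reporter sequences. Labelled fragments are sized by capillary electrophoresis and fitted bidirectionally versus DMSO.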
# [17] = molecular target: Heat shock factor protein 1 (Homo sapiens) (UniProt Q00613); assay: ATG_HSE_CIS: Attagene CIS-FACTORIAL HepG2 Assay for human Heat Shock Transcription Factor 1 (HSE) (AID 2282953); details: HepG2 HSE cis-reporter, Attagene RNA transcription; actives raise or lower the signal
# Outline: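 Endogenous transcription factor activity in transiently transfected HepG2, read as reporter mRNA by RT-PCR with fluorescent capillary electrophoresis after 24 h. Gain or loss of signal fitted versus DMSO baseline.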
# [18] = ATG_MRE_CIS: Attagene CIS-FACTORIAL HepG2 Assay for human Metal Responsive Element (MRE) (AID 2282954); details: HepG2 MRE cis-reporter transcription, Attagene multiplex; actives raise or lower the signal
# Outline: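 Readout: capillary electrophoresis of 6-FAM-labelled, HpaI-digested RT-PCR reporter products. System: HepG2 cells carrying transient multiplexed cis reporters, dosed 24 h. Analysis: bidirectional fit, DMSO baseline.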
# [19] = ATG_FoxO_CIS: Attagene CIS-FACTORIAL HepG2 Assay for human Forkhead box O (FoxO) (AID 2282943); details: HepG2 Attagene cis-reporter, FoxO element, mRNA; actives raise or lower the signal
# Outline: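 HepG2 cells transiently transfected with cis-promoter-driven multiple reporter transcription units; 24 h after chemical dosing, reporter mRNA quantified by RT-PCR, fluorescent primer extension, HpaI digestion and capillary electrophoresis. Bidirectional fitting versus DMSO baseline.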
# [20] = molecular target: Bile acid receptor (Homo sapiens) (UniProt Q96RI1); assay: ATG_IR1_CIS: Attagene CIS-FACTORIAL HepG2 Assay for human Nuclear Receptor Subfamily 1 Group H Member 4 (NR1H4), IR1 submotif (AID 2282946); details: IR1 reporter transcription, actives raise or lower the signal
# Outline: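 Readout: reporter transcript levels by RT-PCR with fluorescent capillary electrophoresis, from HepG2 cells transiently transfected with multiplexed cis-regulated reporters and dosed 24 h. Gain- or loss-of-signal fitted versus DMSO negative control.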
# Sequence of Bile acid receptor (Homo sapiens) (Q96RI1 whole entry, looked up): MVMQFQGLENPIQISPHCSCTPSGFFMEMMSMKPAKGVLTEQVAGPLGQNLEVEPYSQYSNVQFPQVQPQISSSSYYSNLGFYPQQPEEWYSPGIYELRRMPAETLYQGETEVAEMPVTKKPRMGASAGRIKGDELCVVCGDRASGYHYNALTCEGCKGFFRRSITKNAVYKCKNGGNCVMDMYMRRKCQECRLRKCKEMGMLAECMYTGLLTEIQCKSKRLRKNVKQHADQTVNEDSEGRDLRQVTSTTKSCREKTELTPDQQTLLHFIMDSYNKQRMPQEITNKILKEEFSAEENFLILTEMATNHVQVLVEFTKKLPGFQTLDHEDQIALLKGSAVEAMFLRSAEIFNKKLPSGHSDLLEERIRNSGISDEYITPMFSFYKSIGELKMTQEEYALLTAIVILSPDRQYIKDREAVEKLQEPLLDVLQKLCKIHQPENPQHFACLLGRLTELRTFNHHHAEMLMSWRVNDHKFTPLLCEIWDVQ
# Sequence of Heat shock factor protein 1 (Homo sapiens) (Q00613 whole entry, looked up): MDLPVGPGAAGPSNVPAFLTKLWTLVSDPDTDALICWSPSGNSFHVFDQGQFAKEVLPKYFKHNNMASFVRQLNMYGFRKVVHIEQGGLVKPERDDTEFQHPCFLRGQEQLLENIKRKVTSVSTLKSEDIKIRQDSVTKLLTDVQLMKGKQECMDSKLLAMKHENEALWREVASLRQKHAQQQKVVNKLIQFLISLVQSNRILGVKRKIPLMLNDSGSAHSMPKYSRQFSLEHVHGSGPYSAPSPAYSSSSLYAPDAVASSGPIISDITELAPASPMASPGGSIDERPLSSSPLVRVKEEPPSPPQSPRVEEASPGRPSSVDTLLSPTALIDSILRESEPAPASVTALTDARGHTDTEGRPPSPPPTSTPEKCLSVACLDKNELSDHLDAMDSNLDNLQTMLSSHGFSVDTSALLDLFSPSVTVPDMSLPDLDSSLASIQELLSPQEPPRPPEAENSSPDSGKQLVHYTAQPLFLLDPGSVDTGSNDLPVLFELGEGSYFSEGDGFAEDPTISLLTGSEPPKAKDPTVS
# Sequence of Hypoxia-inducible factor 1-alpha (Homo sapiens) (Q16665 whole entry, looked up): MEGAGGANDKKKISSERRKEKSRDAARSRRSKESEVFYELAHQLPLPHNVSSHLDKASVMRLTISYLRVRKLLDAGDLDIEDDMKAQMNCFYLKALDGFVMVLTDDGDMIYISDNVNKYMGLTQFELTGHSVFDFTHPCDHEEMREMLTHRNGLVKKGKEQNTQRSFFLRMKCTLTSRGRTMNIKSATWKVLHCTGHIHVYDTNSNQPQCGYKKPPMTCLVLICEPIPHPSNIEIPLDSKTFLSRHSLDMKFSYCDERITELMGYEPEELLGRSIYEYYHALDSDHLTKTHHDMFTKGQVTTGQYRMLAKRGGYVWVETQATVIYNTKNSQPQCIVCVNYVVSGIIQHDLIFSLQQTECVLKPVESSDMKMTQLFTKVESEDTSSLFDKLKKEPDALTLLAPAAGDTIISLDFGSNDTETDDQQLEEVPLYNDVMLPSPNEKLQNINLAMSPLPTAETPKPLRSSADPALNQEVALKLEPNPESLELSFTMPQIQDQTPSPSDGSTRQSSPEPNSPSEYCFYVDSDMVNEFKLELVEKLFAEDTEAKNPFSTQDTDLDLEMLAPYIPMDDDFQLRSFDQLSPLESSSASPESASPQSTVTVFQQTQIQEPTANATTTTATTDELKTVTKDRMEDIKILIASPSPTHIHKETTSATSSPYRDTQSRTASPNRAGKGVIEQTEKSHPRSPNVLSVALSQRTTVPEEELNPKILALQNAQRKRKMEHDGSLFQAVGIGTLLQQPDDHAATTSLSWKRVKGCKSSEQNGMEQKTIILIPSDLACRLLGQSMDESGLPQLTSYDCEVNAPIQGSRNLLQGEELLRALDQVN
# Sequence of Hepatocyte nuclear factor 3-beta (Homo sapiens) (Q9Y261 whole entry, looked up): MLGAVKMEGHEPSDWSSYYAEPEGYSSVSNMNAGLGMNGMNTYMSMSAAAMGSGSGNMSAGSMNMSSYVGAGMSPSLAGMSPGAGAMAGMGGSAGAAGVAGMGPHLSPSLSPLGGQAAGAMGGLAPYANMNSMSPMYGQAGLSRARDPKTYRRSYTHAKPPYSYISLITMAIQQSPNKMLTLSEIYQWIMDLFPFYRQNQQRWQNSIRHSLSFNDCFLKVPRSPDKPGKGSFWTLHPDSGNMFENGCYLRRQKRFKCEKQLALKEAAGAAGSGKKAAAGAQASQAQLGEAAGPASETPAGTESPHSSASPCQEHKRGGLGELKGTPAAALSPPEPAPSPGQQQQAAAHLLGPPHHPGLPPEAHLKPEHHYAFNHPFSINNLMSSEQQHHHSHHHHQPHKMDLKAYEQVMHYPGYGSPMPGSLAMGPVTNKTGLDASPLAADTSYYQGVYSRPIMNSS
# Sequence of Transcription factor E2F1 (Homo sapiens) (Q01094 whole entry, looked up): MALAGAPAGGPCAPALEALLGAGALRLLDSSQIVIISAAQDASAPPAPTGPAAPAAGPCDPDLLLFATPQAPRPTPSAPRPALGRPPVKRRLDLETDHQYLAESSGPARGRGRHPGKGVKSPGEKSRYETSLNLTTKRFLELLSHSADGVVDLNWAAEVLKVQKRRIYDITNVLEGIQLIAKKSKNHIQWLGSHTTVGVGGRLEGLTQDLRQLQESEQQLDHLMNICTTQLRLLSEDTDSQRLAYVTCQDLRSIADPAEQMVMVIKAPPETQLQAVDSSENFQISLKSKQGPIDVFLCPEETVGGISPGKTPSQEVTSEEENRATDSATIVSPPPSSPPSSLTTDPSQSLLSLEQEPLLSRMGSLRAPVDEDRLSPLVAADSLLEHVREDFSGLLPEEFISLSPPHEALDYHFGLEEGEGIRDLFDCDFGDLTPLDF
# Sequence of Hepatocyte nuclear factor 6 (Homo sapiens) (Q9UBC0 whole entry, looked up, the tested form may be a part): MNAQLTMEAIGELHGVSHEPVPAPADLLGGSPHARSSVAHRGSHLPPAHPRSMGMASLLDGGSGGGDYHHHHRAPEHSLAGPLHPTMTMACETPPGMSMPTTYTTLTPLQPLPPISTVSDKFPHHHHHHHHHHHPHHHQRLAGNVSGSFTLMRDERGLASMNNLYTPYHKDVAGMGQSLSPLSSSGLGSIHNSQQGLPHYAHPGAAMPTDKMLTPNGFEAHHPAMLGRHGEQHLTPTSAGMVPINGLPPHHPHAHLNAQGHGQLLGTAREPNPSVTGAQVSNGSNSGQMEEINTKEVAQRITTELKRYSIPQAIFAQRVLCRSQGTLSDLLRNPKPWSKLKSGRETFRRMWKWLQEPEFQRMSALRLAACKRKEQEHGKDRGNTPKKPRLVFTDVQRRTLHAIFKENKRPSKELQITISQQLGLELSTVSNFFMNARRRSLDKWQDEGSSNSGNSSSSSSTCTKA
compound,measurement,setting,value
CCCCNS(=O)(=O)c1ccc(C)cc1,outcome,[1],inactive
same,outcome,[2],inactive
same,outcome,[3],inactive
same,outcome,[4],inactive
same,outcome,[5],inactive
same,outcome,[6],inactive
same,outcome,[7],inactive
same,outcome,[8],inactive
same,outcome,[9],inactive
same,outcome,[10],inactive
same,outcome,[11],inactive
same,outcome,[12],inactive
same,outcome,[13],inactive
same,outcome,[14],inactive
same,outcome,[15],inactive
same,outcome,[16],inactive
same,outcome,[17],inactive
same,outcome,[18],inactive
CCc1occc(=O)c1O,outcome,[1],inactive
same,outcome,[2],inactive
same,outcome,[4],inactive
same,outcome,[5],inactive
same,outcome,[6],inactive
same,outcome,[7],inactive
same,outcome,[8],inactive
same,outcome,[19],inactive
same,outcome,[9],inactive
same,outcome,[10],inactive
same,outcome,[20],inactive
same,outcome,[12],inactive
same,outcome,[13],inactive
same,outcome,[14],inactive
same,outcome,[15],inactive
same,outcome,[16],inactive
same,outcome,[17],inactive
same,outcome,[18],inactive
CC(C)C(=O)OCCOc1ccccc1,outcome,[1],inactive
same,outcome,[2],inactive
same,outcome,[4],inactive
same,outcome,[5],inactive
same,outcome,[6],inactive
same,outcome,[7],inactive
same,outcome,[8],inactive
same,outcome,[19],inactive
same,outcome,[9],inactive
same,outcome,[10],inactive
same,outcome,[11],inactive
same,outcome,[12],inactive
same,outcome,[13],inactive
same,outcome,[14],inactive
same,outcome,[15],inactive
same,outcome,[16],inactive
CC(=O)OC1CCCCC1C(C)(C)C (stereo unspecified),outcome,[1],inactive
same,outcome,[2],inactive
same,outcome,[4],inactive
same,outcome,[5],inactive
same,outcome,[6],inactive
same,outcome,[7],inactive
same,outcome,[8],inactive
same,outcome,[19],inactive
same,outcome,[9],inactive
same,outcome,[10],inactive
same,outcome,[11],inactive
same,outcome,[12],inactive
same,outcome,[13],inactive
same,outcome,[14],inactive
same,outcome,[15],inactive
same,outcome,[16],inactive
same,outcome,[17],inactive
same,outcome,[18],inactive
C=C(C)C1CC=C(C)C(OC(C)=O)C1 (stereo unspecified),outcome,[1],inactive
same,outcome,[2],inactive
same,outcome,[4],inactive
same,outcome,[5],inactive
same,outcome,[6],inactive
same,outcome,[7],inactive
same,outcome,[8],inactive
same,outcome,[19],inactive
same,outcome,[9],inactive
same,outcome,[10],inactive
same,outcome,[20],inactive
same,outcome,[11],inactive
same,outcome,[12],inactive
same,outcome,[13],inactive
same,outcome,[14],inactive
same,outcome,[15],inactive
same,outcome,[16],inactive
same,outcome,[17],inactive
same,outcome,[18],inactive
CCCCCCCOC(=O)c1ccc(O)cc1,outcome,[1],inactive
same,AC50,[2],54.3 µM (active)
same,outcome,[4],inactive
same,outcome,[5],inactive
same,AC50,[6],19.3 µM (active)
same,outcome,[7],inactive
same,outcome,[8],inactive
same,outcome,[19],inactive
same,outcome,[9],inactive
same,AC50,[10],45.7 µM (active)
same,AC50,[20],50.9 µM (active)
same,outcome,[11],inactive
same,outcome,[12],inactive
same,outcome,[13],inactive
same,outcome,[14],inactive
same,AC50,[15],59.9 µM (active)
same,outcome,[16],inactive
same,AC50,[18],52.6 µM (active)
C=CC(=O)NC(C)(C)C,outcome,[1],inactive
same,outcome,[2],inactive
same,outcome,[4],inactive
same,outcome,[5],inactive
same,outcome,[6],inactive
same,outcome,[7],inactive
same,outcome,[8],inactive
same,outcome,[19],inactive
same,outcome,[9],inactive
same,outcome,[10],inactive
same,AC50,[20],27.5 µM (active)
same,outcome,[11],inactive
same,outcome,[12],inactive
same,outcome,[13],inactive
same,outcome,[14],inactive
same,outcome,[15],inactive
same,outcome,[16],inactive
same,outcome,[17],inactive
same,outcome,[18],inactive
